Assay results published in PubChem BioAssay (NCI).
The panel holds about 79,000 compounds, 15% with a hit somewhere; the sample as a whole holds those more often. Rule as the data show it: active = growth inhibition above about 70%; inactive = the rest.

Legend:
[1] = NCI Yeast Anticancer Drug Screen. Data for the rad50 strain (AID 155);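 also: 0% = growth of vehicle-only cultures of the same strain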; conditions: S. cerevisiae rad50 strain growth inhibition; at 50.0 µM; stronger effect = higher value
Outline: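 Genetically altered yeast (DNA repair pathway); compound treatment; growth inhibition vs vehicle ctrl.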

[2] = NCI Yeast Anticancer Drug Screen. Data for the mec2-1 strain (AID 157); conditions: S. cerevisiae mec2-1 strain, at 50.0 µM, stronger effect = higher value
Outline: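 Mutant yeast (mec2-1) grown with compound; growth inhibition relative to vehicle control reported.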

[3] = NCI Yeast Anticancer Drug Screen. Data for the sgs1 mgt1 strain (AID 161);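 also: 0% = growth of cultures given vehicle only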; conditions: S. cerevisiae sgs1 mgt1 strain, at 50.0 µM, stronger effect = higher value
Outline: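 This yeast growth screen uses a strain with defined DNA-repair lesions; compound-treated growth is compared with vehicle-treated growth.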

[4] = NCI Yeast Anticancer Drug Screen. Data for the cln2 rad14 strain (AID 165);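 also: 0% = growth equal to vehicle treated cultures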; conditions: S. cerevisiae cln2 rad14 strain, at 50.0 µM, stronger effect = higher value
Outline: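 Readout is yeast growth inhibition versus vehicle-treated controls, using a strain with cln2 and rad14 alterations exposed to compound.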

[5] = NCI Yeast Anticancer Drug Screen. Data for the bub3 strain (AID 167); conditions: S. cerevisiae bub3 mutant strain, at 50.0 µM, stronger effect = higher value
Outline: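 Yeast carrying a defined mutation is treated with each compound, and growth is compared with that of vehicle-exposed cells to give inhibition.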

[6] = NCI Yeast Anticancer Drug Screen. Data for the mlh1 rad18 strain (AID 175); conditions: S. cerevisiae mlh1 rad18 strain growth inhibition; at 50.0 µM; stronger effect = higher value
Outline: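 Genetically defined yeast (DNA repair-deficient) exposed to compounds; growth inhibition determined relative to vehicle.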

Measured: growth inhibition

COc1ccc(OC)c(C(=O)c2cccc(C(=O)c3cc(OC)ccc3OC)n2)c1
inactive: [1] 20.9% | [2] 6.25% | [3] 42.5% | [4] -21.8% | [5] -30.4% | [6] 20.6%

CCCOCOCCC
inactive: [1] -22.5% | [2] 0.05% | [3] -13.2% | [4] -28.4% | [5] 11.7% | [6] -27.5%

CCC(Nc1nncs1)Nc1nncs1
inactive: [1] -21.9% | [2] 22.6% | [3] 2.2% | [4] -20.9% | [5] 2.95% | [6] -3%

CCOC(=O)Nc1nc2ccn(C)c2s1
inactive: [1] 6.3% | [2] -6.9% | [3] 2.15% | [4] -6.4% | [5] 4.6% | [6] -8%

CCOC(=O)NC(Nc1cccc(C(F)(F)F)c1)(C(F)(F)F)C(F)(F)F
inactive: [1] 1.45% | [2] -10.3% | [3] -38.5% | [4] 7.7% | [5] -15.6% | [6] -3.3%

CC(O)CNC(=O)Nc1ccccc1 (stereo unspecified)
inactive: [1] -26.9% | [2] -26.8% | [3] -9.8% | [4] -5.25% | [5] 3.95% | [6] -17.6%

Cc1ccc(-n2cnc3c(N/N=C4\SCC(=O)N4c4ccccc4)ncnc32)cc1
inactive: [1] 41.2% | [2] 17.6% | [3] 40.2% | [4] 15.1% | [5] 49.2% | [6] 35%

CCCC(=O)/C=C\c1ccccc1
inactive: [1] 21.6% | [2] -3.7% | [3] 6.55% | [4] -61.9% | [5] 3.2% | [6] -10.7%

O=C(NCCCl)Nc1cccc2c1CCC2
inactive: [1] -11.1% | [2] -0.7% | [3] -9.5% | [4] -47.3% | [5] -23.1% | [6] -4.8%

O=C(CCCl)Nc1cccc(CCC(=O)c2ccccc2NC(=O)CCCl)c1
inactive: [1] -8.1% | [2] -18.1% | [3] -4.2% | [4] -15.9% | [5] -7.1% | [6] -10.4%

C#CC(C)(CC)OC(C)=O (stereo unspecified)
inactive: [1] 44.3% | [2] -16.4% | [3] 7.6% | [4] -23% | [5] 19.9% | [6] 20.3%

Cc1c(C(=O)O)[nH]c2c(Cl)ccc(C)c2c1=O
inactive: [1] -34.2% | [2] -9.15% | [3] 9.5% | [4] -44.5% | [5] 9.8% | [6] 4.75%

COC(=O)Cc1nn2c(nc1=O)sc1ccc3ccccc3c12
inactive: [1] -16.7% | [2] -3.05% | [3] 3.3% | [4] 1.25% | [5] -3.8% | [6] -17.2%

c1ccc(C2N3CCCCC3[C@@H]3c4[nH]c5ccccc5c4CCN23)nc1 (stereo partly specified)
inactive: [1] -26.8% | [2] -36.5% | [3] -6.5% | [4] 13.3% | [5] -25.9% | [6] -4.1%

Oc1cccc(CCc2ccccn2)c1
inactive: [1] -2.45% | [2] 0.85% | [3] -11.3% | [4] -24.3% | [5] -3.85% | [6] -4.05%

C=C(C)C#CC(O)(C(=O)OC1CCN(C)CC1)C(C)C (stereo unspecified)
inactive: [1] -7.95% | [2] -14% | [3] -21.1% | [4] 7.2% | [5] 20.9% | [6] -22.1%

O=c1[nH]c2cc(Cl)ccc2c2cc(Cl)ccc12
inactive: [1] 39.9% | [2] 7.6% | [3] 16.6% | [4] -3.3% | [5] -0.3% | [6] 52.2%

N#Cc1sc2c(c1O)c(=O)n(-c1ccccc1)c(=S)n2-c1ccccc1
inactive: [1] -40.9% | [2] -36.9% | [3] -37.3% | [4] -23.1% | [5] -54.9% | [6] -47.8%

Cc1cc(C)c(N)c(C(=O)O)c1
inactive: [1] -46.5% | [2] -34.6% | [3] -39.8% | [4] -16.1% | [5] -47% | [6] -15.9%

CC1(C)OC(=O)C(C(N)=O)C1c1ccc(Cl)cc1 (stereo unspecified)
inactive: [1] 6.15% | [2] 0.8% | [3] -5.65% | [4] -3% | [5] -6.25% | [6] 13.8%

O=C(CSc1nc(-c2ccccc2)c(-c2ccccc2)[nH]1)NNC(=S)Nc1ccccc1
inactive: [1] 6.45% | [2] 0.5% | [3] -7.15% | [4] -26.3% | [5] 54.5% | [6] 3%
